# Records with an inconclusive call do not appear. The source made the active and inactive calls. Rule for the calls: active = hit-call score of the fitted dose curve at least 0.9, where 1 is the maximum; inconclusive = response in the unintended direction; inactive = score below 0.9.
# Test system: not listed separately
# Assay: TOX21_p53_BLA_p5_viability: Viability Assessment in the Tox21 HCT-116 p53 Agonism Beta-lactamase Assay, Phase 5 (AID 2283600)
# Procedure, shortened: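 Workflow: seed 4000 cells per well, wait 5 h, add compounds (DMSO, 217-fold dilution), incubate 16 h, load CCF4-AM 2 h, add CellTiter-Glo, read luminescence after 30 min.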
row,SMILES,outcome
1,CNC(=O)OCC[N+](C)(C)C,inactive
2,COc1ccccc1N1CCNCC1,inactive
3,NC(=O)CN1CC(O)CC1=O (stereo not given),inactive
4,ClCC(Cl)(Cl)Cl,inactive
5,O=C1CN(O)C(c2ccccc2)=c2cc(Cl)ccc2=N1,inactive
6,N#CC(C#N)=Cc1ccc(O)c(O)c1,inactive
7,C[C@@H](Cc1ccccc1)N(C)C,inactive
8,CNC(=O)Oc1ccccc1C1OCCO1,inactive
9,N#CCCC#N,inactive
10,c1ccc2c(c1)CCNC2,inactive
11,Clc1ccc(C2(Cn3cncn3)OCCO2)c(Cl)c1,inactive
12,COP(=S)(OC)Oc1ccc(S(N)(=O)=O)cc1,inactive
13,CN(C)c1ccc(N)cc1,inactive
14,CN(C)CCc1c[nH]c2cccc(OP(=O)(O)O)c12,inactive
15,COc1c(C(C)(C)C)cc([N+](=O)[O-])c(C)c1[N+](=O)[O-],inactive
16,CNNC,inactive
17,CN1C(=O)CC(=O)N(c2ccccc2)c2cc(Cl)ccc21,inactive
18,COC1=CC(=O)O[C@@H](/C=C/c2ccccc2)C1,inactive
19,O=S(=O)(Cl)Cl,inactive
20,CC(C)=CCOc1c2occc2cc2ccc(=O)oc12,inactive
21,CCCCCN(C)CCC(O)(P(=O)(O)O)P(=O)(O)O,inactive
22,COC(=O)C1(O)c2ccccc2-c2ccccc21,inactive
23,Clc1cc(Cl)c(-c2cc(Cl)c(Cl)cc2Cl)cc1Cl,inactive

# Biological target: Cellular tumor antigen p53 (Homo sapiens) (UniProt P04637)
# Assay: TOX21_p53_BLA_p4_ratio: Tox21 HCT-116 p53 Agonism Beta-lactamase Assay, Ratio, Phase 4 (AID 2283601)
# Procedure, shortened: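 HCT116 cells carrying an inducible beta-lactamase reporter were plated at 4000 cells/well, rested 5 h, then exposed to compounds in DMSO (217-fold dilution) for 16 h at 37C. CCF4-AM substrate was loaded 2 h at room temperature; 460/530 nm emission ratio scored gain-of-signal versus DMSO.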
# Chain of Cellular tumor antigen p53 (Homo sapiens) (P04637 whole entry, looked up): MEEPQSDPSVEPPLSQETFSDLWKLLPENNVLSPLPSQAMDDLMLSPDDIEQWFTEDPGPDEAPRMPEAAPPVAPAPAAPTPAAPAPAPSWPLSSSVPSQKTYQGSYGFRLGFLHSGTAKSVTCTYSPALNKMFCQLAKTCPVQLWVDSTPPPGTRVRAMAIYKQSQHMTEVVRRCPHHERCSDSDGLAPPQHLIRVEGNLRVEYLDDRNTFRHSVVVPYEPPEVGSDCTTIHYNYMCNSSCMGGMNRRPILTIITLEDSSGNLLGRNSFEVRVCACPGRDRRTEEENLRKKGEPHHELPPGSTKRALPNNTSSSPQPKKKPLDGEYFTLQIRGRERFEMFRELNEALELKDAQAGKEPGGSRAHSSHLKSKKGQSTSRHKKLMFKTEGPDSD
SMILES,outcome,AC50
O=C(O)C(Cl)(Cl)Br,inactive,–
CNC(=O)OCC[N+](C)(C)C,inactive,–
Cl/C=C\Cl,inactive,–
COc1ccccc1N1CCNCC1,inactive,–
NC(=O)CN1CC(O)CC1=O (stereo not given),inactive,–
Cc1ccc(N)cc1C,inactive,–
O=C1CN(O)C(c2ccccc2)=c2cc(Cl)ccc2=N1,inactive,–
CN(C)CCc1ccc(O)cc1,inactive,–
CCCCCCCCn1cc[n+](C)c1,inactive,–
N#CC(C#N)=Cc1ccc(O)c(O)c1,inactive,–
C[C@@H](Cc1ccccc1)N(C)C,inactive,–
CNC(=O)Oc1ccccc1C1OCCO1,inactive,–
NNC(=O)c1cccnc1,inactive,–
NC(=O)C(Cl)Cl,inactive,–
C=CCN1C[C@H](C)N([C@H](c2ccc(C(=O)N(CC)CC)cc2)c2cccc(OC)c2)C[C@H]1C,inactive,–
c1ccc2c(c1)CCNC2,inactive,–
Clc1ccc(C2(Cn3cncn3)OCCO2)c(Cl)c1,inactive,–
COP(=S)(OC)Oc1ccc(S(N)(=O)=O)cc1,inactive,–
COc1c(C(C)(C)C)cc([N+](=O)[O-])c(C)c1[N+](=O)[O-],inactive,–
CN1C(=O)CC(=O)N(c2ccccc2)c2cc(Cl)ccc21,inactive,–
COC1=CC(=O)O[C@@H](/C=C/c2ccccc2)C1,inactive,–
CC(C)=CCOc1c2occc2cc2ccc(=O)oc12,inactive,–
c1ccc2c(c1)Sc1ccccc1N2C[C@@H]1CN2CCC1CC2,–,43.6 µM (active)
CCCCCN(C)CCC(O)(P(=O)(O)O)P(=O)(O)O,inactive,–
N[C@@H](Cc1ccc(Oc2cc(I)c(O)c(I)c2)c(I)c1)C(=O)O,inactive,–
Clc1cc(Cl)c(-c2cc(Cl)c(Cl)cc2Cl)cc1Cl,inactive,–
CCS(=O)(=O)CCSP(=O)(OC)OC,inactive,–

# — PubChem BioAssay (EPA / NIEHS)
